In PubChem BioAssay (EPA / NIEHS):
Records with an inconclusive call do not appear. Active and inactive are the calls of the source. How the source made its calls: active means hit-call score of the fitted dose curve at least 0.9, where 1 is the maximum; inconclusive means response in the unintended direction; inactive means score below 0.9.

Test: Tanguay_ZF_120hpf_TRUN_legacy: (Legacy) Oregon State University Tanguay Lab 120 Hour Post-fertilization zebrafish Assay for Truncated Body (AID 2283655)
Protocol: Tanguay_ZF_120hpf_legacy is a whole embryo, multiplexed endpoint assay using zebrafish larvae exposed for 120 hours post fertilization on a 96-well plate.Tanguay_ZF_120hpf_TRUN_legacy is one of one assay component(s) measured or calculated from the Tanguay_ZF_120hpf_legacy assay. It is designed to make measurements of zebrafish development as detected with brightfield microscopy of developing zebrafish embryos.Data from the assay component Tanguay_ZF_120hpf_TRUN_legacy was analyzed into 1 assay endpoints. This assay endpoint, Tanguay_ZF_120hpf_TRUN_legacy, was analyzed in the positive analysis fitting direction relative to DMSO as the negative control and baseline of activity. Using a type of morphology reporter, gain-of-signal activity can be used to understand changes in developmentals as they relate to the whole embryo. To generalize the intended target to other relatable targets, this assay endpoint is annotated to the zebrafish development intended target family, where the subfamily is embryonic morphogenesis.
Zebrafish husbandry: Tropical 5D wild-type adult zebrafish were housed in at an approximate density of 1000 per 100 gallon tank at the Sinnhuber Aquatic Research Laboratory, Oregon State University, Corvallis, OR. Each tank was kept at standard laboratory conditions of 28C on a 14-h light/10-h dark photoperiod in fish water consisting of reverse osmosis water supplemented with a commercially available salt (Instant Ocean). Spawning funnels were placed into the tanks the night prior, and embryos were collected and staged. To increase bioavailability, the chorion was enzymatically removed using pronase (63.6mg/ml, >/= 3.5U/mg, Sigma-Aldrich: P5147) at 4 hours post fertilization (hpf) using a custom automated dechorionator.Chemical exposures: Six hpf dechorionated embryos were placed 1 embryo per well in a 96-well plate prefilled with 90 ul of EM using automated embryo placement systems (AEPS). Ten microliters of each row of dilution plate 2 was added to 2 exposure plates. The final DMSO concentration used was 0.64% (vol/vol). Thirty-two embryos were also exposed to 5uM trimethyltin chloride (positive control). Plates were sealed to prevent evaporation and foil covered to reduce light exposure and kept in a 28C incubator. Embryos were statically exposed until 120 hpf. At 24 hpf, embryos were assessed for photomotor response using a custom photomotor response analysis tool (PRAT) and for developmental toxicity endpoints (MO24: mortality at 24 hpf, DP: developmental progression, SM: spontaneous movement, and NC: notochord distortion). At 120 hpf, locomotor activity was measured using Viewpoint Zebralab and assessed for 18 endpoints. Zebrafish acquisition and analysis program (ZAAP), a custom program designed to inventory, acquire, and manage zebrafish data, was used to collect developmental endpoints as either present or absent (i.e., binary responses were recorded). If mortality occurred for an embryo (at either 24 or 120 hpf), the non-mortality endpoints were not measured.

SMILES	outcome	AC50
Cc1nc(-c2ccc3c(c2)CCN(CCC2CCC(NC(=O)/C=C/c4ccc(F)cc4)CC2)CC3)no1 (stereo not given)	inactive	–
CCCCCCOCCO	inactive	–
C=CCOC(=O)c1ccccc1C(=O)OCC=C	inactive	–
O=C(O)Cc1ccccc1Nc1c(Cl)cccc1Cl	inactive	–
CCCc1cc(=O)[nH]c(=S)[nH]1	inactive	–
COc1ccc(S(=O)(=O)N2C(=O)[C@@](c3ccccc3OC)(N3C[C@H](O)C[C@H]3C(=O)N(C)C)c3cc(Cl)ccc32)c(OC)c1	inactive	–
Cc1ccc(C(C)C)c(O)c1	inactive	–
Cc1cccc(Nc2cc(Cl)nc(SCC(=O)O)n2)c1C	inactive	–
Cc1oc(-c2ccccc2)nc1CCOc1cccc2c1ccn2CCC(=O)O	inactive	–
CCCCOC(=O)CCCCCCCCC(=O)OCCCC	inactive	–
CC(C)(C)c1cc(O)c(C(C)(C)C)cc1O	inactive	–
C1CCC(SSC2CCCCC2)CC1	inactive	–
Cc1ccc(C)c(C)c1	inactive	–
CCOc1ccc2c(c1)C(C)=CC(C)(C)N2	inactive	–
COCCOC[C@H](CC1(C(=O)NC2CCC(C(=O)O)CC2)CCCC1)C(=O)Oc1ccc2c(c1)CCC2 (stereo not given in full)	inactive	–
Cc1ccccc1Cl	inactive	–
CCCCCCCCCCC	inactive	–
CCCCCC(=O)O	inactive	–
CC1(C)CC(N=C=O)CC(C)(CN=C=O)C1 (stereo not given)	inactive	–
CCCCCCCCCCCCCCCCCC(=O)O	inactive	–

SMILES	outcome	AC50
Cc1cc(=O)[nH]c(=S)[nH]1	inactive	–
Cc1cc(NC(=O)C(=O)O)cc(C)c1Oc1ccc(O)c2c1CCC2	inactive	–
CCOC(=O)C(C)(C)Oc1ccc(Cl)cc1	–	65.3 µM (active)
CC(=O)OCCOCCOCCOC(C)=O	inactive	–
Nc1ccc(S(=O)(=O)c2ccc(N)cc2)cc1	inactive	–
CCCCC(CC)COC(=O)CC(C(=O)OCC(CC)CCCC)S(=O)(=O)O (stereo not given)	inactive	–
Clc1cc(Cl)c(Cl)cc1Cl	inactive	–
CCCCc1ccc2c(n1)[C@@H](c1ccc(OC)cc1C[C@H](C)C(=O)O)[C@H](C(=O)O)[C@H]2c1ccc2c(c1)OCO2	inactive	–
COc1ccc(C)cc1N	inactive	–
Cc1cccc(C)c1O	inactive	–
CCCCCCC(=O)OCC	inactive	–
Cc1cccc([N+](=O)[O-])c1C	inactive	–
C[Si]1(C)O[Si](C)(C)O[Si](C)(C)O[Si](C)(C)O1	inactive	–
CC(C)c1ccc(C(=O)N=C(N)N)cc1S(C)(=O)=O	inactive	–
CCCCCCCCCCCCCCCC	inactive	–
CC(CO)OC(C)CO (stereo not given) (tested in a mixture with another compound)	inactive	–
COC(=O)c1ccc(O)cc1	inactive	–
CCCCCCCC=O	inactive	–
CCCCCCCCCCCCCO	inactive	–
COc1cc(S(=O)(=O)O)c(C)cc1N=Nc1c(O)ccc2cc(S(=O)(=O)O)ccc12	inactive	–
